Common to all, as to parameters: scale not given: direction of the effect not stated beside the values
Test [1] concerns the target Protein translocase subunit SecA (Escherichia coli (strain K12)) (UniProt P10408). The test can be described thus: Assay to Identify E. coli SecA ATPase Inhibitors. Format: functional. As to conditions: 30 µM.
Test [2] deals with T1, Ubiquitin-activating enzyme e1, putative (Leishmania donovani (strain BPK282A1)) (UniProt E9BSI1).
T1 sequence (whole entry): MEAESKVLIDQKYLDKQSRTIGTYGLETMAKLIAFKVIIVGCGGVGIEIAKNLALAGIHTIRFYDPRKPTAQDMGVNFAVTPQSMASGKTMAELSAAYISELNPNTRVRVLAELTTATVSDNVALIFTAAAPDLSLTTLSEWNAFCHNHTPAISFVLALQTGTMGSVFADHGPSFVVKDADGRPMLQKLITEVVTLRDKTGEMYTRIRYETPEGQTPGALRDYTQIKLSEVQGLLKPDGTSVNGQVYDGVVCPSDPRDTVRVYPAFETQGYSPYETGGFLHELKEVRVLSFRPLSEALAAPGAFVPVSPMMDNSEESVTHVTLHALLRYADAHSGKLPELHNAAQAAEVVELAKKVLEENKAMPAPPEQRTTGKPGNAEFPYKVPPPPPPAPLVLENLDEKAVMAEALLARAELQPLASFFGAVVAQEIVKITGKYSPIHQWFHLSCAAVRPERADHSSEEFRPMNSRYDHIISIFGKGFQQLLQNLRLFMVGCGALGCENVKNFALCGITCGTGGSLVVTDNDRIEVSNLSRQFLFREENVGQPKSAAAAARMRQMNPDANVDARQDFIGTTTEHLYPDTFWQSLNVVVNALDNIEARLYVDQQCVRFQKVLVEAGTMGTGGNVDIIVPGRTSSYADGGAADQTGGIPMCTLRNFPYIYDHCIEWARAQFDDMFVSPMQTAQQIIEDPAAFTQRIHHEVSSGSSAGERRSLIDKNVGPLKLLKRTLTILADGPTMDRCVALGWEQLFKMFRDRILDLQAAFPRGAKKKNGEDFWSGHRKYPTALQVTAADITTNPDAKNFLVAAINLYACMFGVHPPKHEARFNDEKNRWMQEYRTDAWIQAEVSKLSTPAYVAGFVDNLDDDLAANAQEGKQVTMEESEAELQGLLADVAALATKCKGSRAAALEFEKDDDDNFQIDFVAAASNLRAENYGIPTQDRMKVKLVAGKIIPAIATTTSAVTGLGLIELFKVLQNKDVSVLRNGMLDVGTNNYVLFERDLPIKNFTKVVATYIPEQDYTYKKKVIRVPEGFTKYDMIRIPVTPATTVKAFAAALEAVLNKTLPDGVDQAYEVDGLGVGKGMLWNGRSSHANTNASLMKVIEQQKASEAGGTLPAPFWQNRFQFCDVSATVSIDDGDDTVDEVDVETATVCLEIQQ
As to the kind of experiment: Leishmania donovani Ubiquitin Activating Enzyme (LdE1). Format: functional. As to conditions: 30 µM.

Test [3] deals with AMP-activated protein kinase, AMPK (Homo sapiens) (UniProt P54646+O43741+P54619+Q9UGJ0+Q9Y478+Q13131+Q9UGI9). The test can be described thus: AMP-dependent Kinase enzyme assay. An in vitro enzyme assay that detects ADP turnover that is directly proportional to AMPK activity. This uses naive AMPK that is activated during the assay with MK-8722. Format: functional. Particulars: 30 µM.

Test [4] has as its target Sialic acid-binding Ig-like lectin 9 (Homo sapiens) (UniProt Q9Y336). As to the kind of experiment: Hs-Siglec9 ALPHAscreen SOP 20170721. Particulars: 10 µM. For orientation: Bead proximity is the source of the signal in Alpha formats.
The subject of the next test is Trypanosoma cruzi. The test can be described thus: Trypanosoma cruzi phosphomannomutase and mannose-1-phosphate guanylyltransferase assay. It is filed as functional. Particulars: 10 µM.
Test [5] deals with T2, Arginase-2, mitochondrial (Homo sapiens) (UniProt P78540).
T2 sequence (whole entry): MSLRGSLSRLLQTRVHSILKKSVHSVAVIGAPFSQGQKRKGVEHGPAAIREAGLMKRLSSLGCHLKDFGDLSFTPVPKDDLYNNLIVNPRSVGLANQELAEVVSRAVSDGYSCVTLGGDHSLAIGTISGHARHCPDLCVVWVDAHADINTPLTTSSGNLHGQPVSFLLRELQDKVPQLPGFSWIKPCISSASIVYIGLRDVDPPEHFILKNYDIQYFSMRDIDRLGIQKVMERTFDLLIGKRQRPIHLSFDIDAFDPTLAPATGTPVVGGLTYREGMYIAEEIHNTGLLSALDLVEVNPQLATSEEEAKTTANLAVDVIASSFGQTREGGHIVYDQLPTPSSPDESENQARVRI
As to the kind of experiment: in vitro enzyme assay to detect the production of urea directly proportional to the activity of Arginase II. Note: in the data most compounds retested in dose-response had high values. Format: functional. Particulars: 33.3 µM.

Test [6] concerns the target T3, Proteasome subunit beta (Trypanosoma cruzi) (UniProt O96673).
T3 sequence (whole entry): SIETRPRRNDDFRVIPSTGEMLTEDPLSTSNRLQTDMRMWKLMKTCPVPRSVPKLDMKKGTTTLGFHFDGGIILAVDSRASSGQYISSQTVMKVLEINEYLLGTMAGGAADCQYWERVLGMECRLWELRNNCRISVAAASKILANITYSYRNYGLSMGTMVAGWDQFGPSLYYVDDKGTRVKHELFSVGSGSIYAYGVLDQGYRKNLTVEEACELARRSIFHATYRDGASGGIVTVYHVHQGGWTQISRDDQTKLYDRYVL
The test can be described thus: Trypanosoma cruzi proteasome chymotrypsin-like activity (TcProtChymo) assay. Note: in the data most compounds retested in dose-response had high values. As to conditions: 9.37 µM. Format: functional.

The species named for the next test is Homo sapiens. As to the kind of experiment: To identify inhibition of the IFN signalling (Jak-Stat) pathway via expression of an eGFP reporter gene under the control of an IFN-stimulated response element (ISRE) containing MxA promoter. It is filed as functional. Particulars: 30 µM. A general note: A reporter such as luciferase makes a cellular process visible.

Test [7] deals with T4, Tyrosyl-tRNA synthetase, putative (Trypanosoma cruzi (strain CL Brener)) (UniProt Q4DSP6).
T4 sequence (whole entry): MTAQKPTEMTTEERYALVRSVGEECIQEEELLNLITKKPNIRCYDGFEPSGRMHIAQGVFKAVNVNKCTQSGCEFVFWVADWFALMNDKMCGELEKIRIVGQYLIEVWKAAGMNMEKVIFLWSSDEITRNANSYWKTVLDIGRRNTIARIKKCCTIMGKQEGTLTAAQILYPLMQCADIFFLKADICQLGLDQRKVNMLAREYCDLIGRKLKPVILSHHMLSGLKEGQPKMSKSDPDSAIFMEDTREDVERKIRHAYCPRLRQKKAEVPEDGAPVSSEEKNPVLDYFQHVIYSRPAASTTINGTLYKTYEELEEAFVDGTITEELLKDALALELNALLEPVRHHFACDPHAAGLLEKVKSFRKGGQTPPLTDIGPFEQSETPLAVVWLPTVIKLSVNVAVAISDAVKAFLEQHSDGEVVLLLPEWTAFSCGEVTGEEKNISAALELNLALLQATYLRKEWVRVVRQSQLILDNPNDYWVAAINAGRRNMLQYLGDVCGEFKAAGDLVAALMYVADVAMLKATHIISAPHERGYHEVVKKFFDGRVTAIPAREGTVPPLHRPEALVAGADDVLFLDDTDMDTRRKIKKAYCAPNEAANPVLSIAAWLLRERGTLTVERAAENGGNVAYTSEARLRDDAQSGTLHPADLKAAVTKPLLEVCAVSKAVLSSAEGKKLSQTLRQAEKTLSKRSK
As to the kind of experiment: Trypanosoma cruzi tyrosyl tRNA synthetase (TcYRS) _High Tyrosine SOP. Note: in the data most compounds retested in dose-response had high values. It is filed as functional. Particulars: 30 µM.

Test [8] concerns the target T4, Tyrosyl-tRNA synthetase, putative (Trypanosoma cruzi (strain CL Brener)). The test can be described thus: Trypanosoma cruzi tyrosyl tRNA synthetase (TcYRS) SOP. Particulars: 30 µM. Format: functional.
The target of test [9] is Chromo domain-containing protein 1 (Saccharomyces cerevisiae (strain ATCC 204508 / S288c) (Baker's yeast)) (UniProt P32657). The test can be described thus: ScCHD-1 Enzyme Inhibition Assay. Note: in the data most compounds retested in dose-response had high values. Format: functional. Particulars: 30 µM.
Chain of Chromo domain-containing protein 1 (Saccharomyces cerevisiae (strain ATCC 204508 / S288c) (Baker's yeast)) (P32657 whole entry, the tested form may be a part): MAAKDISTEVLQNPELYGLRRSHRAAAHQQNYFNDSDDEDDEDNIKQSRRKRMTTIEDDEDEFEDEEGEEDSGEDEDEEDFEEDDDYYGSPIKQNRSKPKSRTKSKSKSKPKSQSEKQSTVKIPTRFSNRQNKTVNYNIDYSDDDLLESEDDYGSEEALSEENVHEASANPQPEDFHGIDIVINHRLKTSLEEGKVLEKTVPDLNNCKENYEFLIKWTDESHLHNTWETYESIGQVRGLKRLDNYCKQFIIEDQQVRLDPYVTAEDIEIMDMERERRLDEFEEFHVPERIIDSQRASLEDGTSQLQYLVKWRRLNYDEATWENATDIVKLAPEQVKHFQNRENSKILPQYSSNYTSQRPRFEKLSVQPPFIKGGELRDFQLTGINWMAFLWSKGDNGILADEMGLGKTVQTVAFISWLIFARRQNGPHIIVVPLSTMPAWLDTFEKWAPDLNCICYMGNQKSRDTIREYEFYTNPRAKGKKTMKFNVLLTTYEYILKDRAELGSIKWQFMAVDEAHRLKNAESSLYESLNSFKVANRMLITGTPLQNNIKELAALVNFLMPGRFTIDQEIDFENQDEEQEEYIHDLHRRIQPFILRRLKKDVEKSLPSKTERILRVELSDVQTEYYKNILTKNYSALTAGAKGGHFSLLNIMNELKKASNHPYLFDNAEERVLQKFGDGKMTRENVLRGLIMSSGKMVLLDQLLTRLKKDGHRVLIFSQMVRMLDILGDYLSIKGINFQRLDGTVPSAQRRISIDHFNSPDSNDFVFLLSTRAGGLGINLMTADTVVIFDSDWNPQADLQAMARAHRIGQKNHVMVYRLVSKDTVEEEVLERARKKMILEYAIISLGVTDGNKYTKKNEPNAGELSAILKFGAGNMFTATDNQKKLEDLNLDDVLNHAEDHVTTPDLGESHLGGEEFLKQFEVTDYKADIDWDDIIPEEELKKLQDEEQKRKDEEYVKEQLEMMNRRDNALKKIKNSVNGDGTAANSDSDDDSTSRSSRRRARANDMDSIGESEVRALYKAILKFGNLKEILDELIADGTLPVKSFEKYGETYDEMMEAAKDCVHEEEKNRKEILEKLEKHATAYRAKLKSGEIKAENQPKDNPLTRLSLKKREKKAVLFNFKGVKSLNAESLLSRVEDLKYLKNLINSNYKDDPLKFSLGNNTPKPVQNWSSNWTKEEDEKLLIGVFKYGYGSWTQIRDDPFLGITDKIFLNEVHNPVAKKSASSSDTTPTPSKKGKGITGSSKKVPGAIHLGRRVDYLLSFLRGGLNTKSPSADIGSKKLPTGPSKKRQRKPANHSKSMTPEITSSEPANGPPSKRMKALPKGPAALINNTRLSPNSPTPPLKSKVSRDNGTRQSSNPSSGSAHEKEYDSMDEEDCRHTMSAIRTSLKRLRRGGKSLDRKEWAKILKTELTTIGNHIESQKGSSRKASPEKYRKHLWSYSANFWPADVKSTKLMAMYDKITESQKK

For some assays here: Entries with a potency or affinity are not part of this list.

Consider ten molecules from ChEMBL document CHEMBL3988442, “University of Dundee, Small-Polar-MMV Screening Library” (2021).

Chain of Sialic acid-binding Ig-like lectin 9 (Homo sapiens) (Q9Y336 whole entry): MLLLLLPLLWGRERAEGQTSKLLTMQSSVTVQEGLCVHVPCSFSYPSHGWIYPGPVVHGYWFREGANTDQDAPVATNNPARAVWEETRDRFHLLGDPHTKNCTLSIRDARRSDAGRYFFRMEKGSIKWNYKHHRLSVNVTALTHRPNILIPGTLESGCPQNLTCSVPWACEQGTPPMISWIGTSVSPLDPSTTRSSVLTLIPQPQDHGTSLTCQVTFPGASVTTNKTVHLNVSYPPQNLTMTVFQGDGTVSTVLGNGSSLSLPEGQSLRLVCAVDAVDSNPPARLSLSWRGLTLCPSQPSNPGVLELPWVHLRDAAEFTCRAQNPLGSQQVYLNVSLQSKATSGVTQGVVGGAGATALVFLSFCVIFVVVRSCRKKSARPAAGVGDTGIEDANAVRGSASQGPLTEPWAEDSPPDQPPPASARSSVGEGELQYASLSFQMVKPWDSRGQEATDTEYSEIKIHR
Chain of Protein translocase subunit SecA (Escherichia coli (strain K12)) (P10408 whole entry): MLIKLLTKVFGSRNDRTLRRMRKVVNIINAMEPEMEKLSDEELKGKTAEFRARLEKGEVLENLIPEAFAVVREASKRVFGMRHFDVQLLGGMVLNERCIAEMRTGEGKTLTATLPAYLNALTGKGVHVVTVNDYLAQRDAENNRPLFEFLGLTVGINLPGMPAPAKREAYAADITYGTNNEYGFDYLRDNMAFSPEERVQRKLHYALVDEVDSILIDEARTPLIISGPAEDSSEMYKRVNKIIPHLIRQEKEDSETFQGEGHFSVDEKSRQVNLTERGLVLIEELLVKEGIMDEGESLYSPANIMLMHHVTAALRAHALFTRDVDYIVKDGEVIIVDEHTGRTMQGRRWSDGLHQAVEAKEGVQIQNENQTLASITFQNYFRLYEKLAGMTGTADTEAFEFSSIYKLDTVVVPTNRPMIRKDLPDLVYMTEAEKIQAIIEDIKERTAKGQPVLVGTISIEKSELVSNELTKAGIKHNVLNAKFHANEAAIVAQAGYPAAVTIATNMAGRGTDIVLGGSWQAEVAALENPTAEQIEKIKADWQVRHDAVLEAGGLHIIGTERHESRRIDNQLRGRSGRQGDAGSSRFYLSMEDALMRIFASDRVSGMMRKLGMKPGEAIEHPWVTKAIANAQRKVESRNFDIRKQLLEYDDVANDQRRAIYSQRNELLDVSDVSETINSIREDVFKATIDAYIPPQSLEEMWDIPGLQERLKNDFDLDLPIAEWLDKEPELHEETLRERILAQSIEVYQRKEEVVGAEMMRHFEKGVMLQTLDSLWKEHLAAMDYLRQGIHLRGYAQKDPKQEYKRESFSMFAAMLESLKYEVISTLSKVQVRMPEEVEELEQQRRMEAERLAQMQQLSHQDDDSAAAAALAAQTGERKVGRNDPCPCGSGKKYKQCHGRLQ

Consider `CC(C)c1nc(C2CCCN2C(=O)c2cnc[nH]2)no1` (stereo not given), for which the Percent Effect is -7.47% in [1]; 8.11% in test [2]; 3.18% in test [3]; 5.28% in test [4]; -6.96% in the test on Trypanosoma cruzi; 0.554% in test [5]. The Percent Effect in [6] is -5.75%; in the test filed under Homo sapiens, 23.2%; in [7] it was 0%; in test [8], 1.22%; in test [9], 4.79%.
Consider `Cn1ncc2c1CCCC2NCc1cc(Br)cs1` (stereo not given), for which the Percent Effect was -0.998% in test [1]; 13% in test [2]; 0.777% in [3]; -1.41% in test [4]; 3.82% in the test with Trypanosoma cruzi; 2.74% in test [5]. For the same molecule, the Percent Effect is 21.4% in test [6]; 5.32% in the test listed under Homo sapiens; 7.62% in test [7]; 11.8% in [8]; -8.68% in [9].
`c1nc2c(c(C3CC3)n1)CCN(Cc1ccc3c(c1)OCO3)CC2`: the Percent Effect in test [1] is -2.79%; in [2], -5.48%; in test [3], 3.53%; in test [4] it was 13.7%; in the test on Trypanosoma cruzi, 4.37%; in test [5], -0.399%. Further, the Percent Effect was 7.45% in [6]; 8.17% in the test filed under Homo sapiens; 6.25% in test [7]; 1.24% in test [8]; -2.36% in test [9].
Consider `CC1(C(=O)N2CCOCC2)CN(Cc2ccccn2)CCO1` (stereo not given), for which the Percent Effect was -7.59% in test [1]; 1.35% in test [2]; -5.87% in [3]; -5.46% in [4]; -4.35% in the test on Trypanosoma cruzi; -5.8% in [5]. Besides, the Percent Effect in test [6] was 9.52%; in the test filed under Homo sapiens, 24.2%; in test [7], 1.07%; in [8] it was -3.9%; in test [9] it was 6.62%.
With `c1ccc(-n2cc(CN3CCCC(Cn4cncn4)C3)nn2)cc1` (stereo not given), the Percent Effect in test [1] was -2.56%; in test [2], 3.8%; in test [3], 7.41%; in test [4], 3.66%; in the test with Trypanosoma cruzi it was -3.79%; in [5], -0.215%. The Percent Effect in test [6] is 15.4%; in the test listed under Homo sapiens, 12.2%; in [7], 7.29%; in test [8], 12.7%; in test [9], -25.5%.
Consider `CC(OCC(F)(F)F)C(=O)N1CCCCC1` (stereo not given), for which the Percent Effect in test [1] is -5.31%; in [2] it was 0%; in test [3] it was -0.316%; in test [4], -2.51%; in the test with Trypanosoma cruzi it was -0.783%; in test [5], -2.27%. Further, the Percent Effect was -1.77% in test [6]; 19.4% in the test filed under Homo sapiens; 1.07% in test [7]; 2.5% in test [8]; 0.868% in test [9].
Turning to `CNS(=O)(=O)c1cccc(CNc2ccc(C(F)(F)F)nn2)c1`, the Percent Effect is -5.02% in test [1]; 8.11% in test [2]; -4.31% in test [3]; -0.144% in test [4]; -3.87% with Trypanosoma cruzi; 30.9% in test [5]. In addition, the Percent Effect was -1.62% in test [6]; 19.2% in the test listed under Homo sapiens; 4.43% in test [7]; 6.17% in [8]; -1.87% in test [9].
On to `Cc1cnn(CC2CCCN2C(=O)CCc2ccsc2)c1` (stereo not given), for which the Percent Effect is -4.66% in [1]; 7.79% in [2]; 3.01% in [3]; 4.3% in [4]; 3.82% with Trypanosoma cruzi; 2.32% in test [5]. In addition, the Percent Effect in test [6] is 0.242%; in the test filed under Homo sapiens, 15.8%; in test [7] it was 1.91%; in test [8], 7.06%; in test [9], -15.5%.
On to `Cc1ccc(CN(C)C(=O)CN2CCOC(Cn3cncn3)C2)o1` (stereo not given), for which the Percent Effect was 1.63% in test [1]; 15.2% in test [2]; -6.86% in [3]; -11.8% in test [4]; -7.46% with Trypanosoma cruzi; 9.89% in test [5]. The Percent Effect is 13% in [6]; 16.3% in the test listed under Homo sapiens; 5.42% in [7]; 11.4% in test [8]; -2.75% in test [9].
On to `COc1cccc(CNCc2c(C(C)C)nn(C)c2N(C)C)c1OC`, for which the Percent Effect in [1] is 2%; in test [2] it was 10.5%; in [3], -0.641%; in test [4], -1.37%; in the test with Trypanosoma cruzi it was -7.33%; in [5] it was 2.68%. In addition, the Percent Effect in test [6] is 16.2%; in the test filed under Homo sapiens, 8.82%; in test [7] it was 3.43%; in test [8], 7.32%; in [9] it was -8.1%.
